Data reported in PubChem BioAssay.
Active and inactive are the calls of the source.

Assays:
[1] = small molecules captured by biotinylated probe aFSTL3 – biochemical, small-molecule microarray, fluorescence 635/667, stem cell growth factor project, primary screen (AID 1064); conditions: higher = more signal;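 also: measures binding of the biotinylated anti-FSTL3 antibody to printed compounds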
[2] = binders from COS7 lysate, DM2A8 probe, primary screen, torsin A project, cell lysate, small-molecule microarray, fluorescence 635/667 (AID 1065); conditions: higher = more signal, COS7 lysate expressing mutant human TOR1A
[3] = small molecules captured by biotinylated probe aFGF2 – biochemical, small-molecule microarray, fluorescence 635/667, stem cell growth factor project, primary screen (AID 1067); conditions: higher = more signal;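 also: measures binding of biotinylated aFGF2 protein to printed compounds on slides; z-score merges feature fluorescence and signal-to-noise across triplicate slides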
[4] = small molecules captured by biotinylated probe aFGF10 – biochemical, small-molecule microarray, fluorescence 635/667, stem cell growth factor project, primary screen (AID 1071); conditions: higher = more signal;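 also: score merges 667 nm spot intensity and signal to noise from triplicate slides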
[5] = target: Neurogenic locus notch homolog protein 2 (Homo sapiens) (UniProt Q04721); experiment: small molecules binding Notch2 protein – biochemical, small-molecule microarray, 635 nm fluorescence, stem cell growth factors, primary screen (AID 1073); conditions: higher = more signal
[6] = target: Pro-neuregulin-1, membrane-bound isoform (Homo sapiens) (UniProt Q02297); experiment: small molecules binding neuregulin-1 protein – biochemical, small-molecule microarray, fluorescence 635/667, psychiatric disease protein project, primary screen (AID 1075); conditions: NRG1 binding, 635 nm fluorescence, higher = more signal;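 also: score combines 667 nm spot fluorescence with signal to noise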
[7] = test system: Neuregulin-1 EGF-like domain; experiment: small molecules binding NRG1 EGF domain – biochemical, small-molecule microarray, 635 nm fluorescence, primary screen (AID 1081); conditions: higher = more signal;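 also: binding of the protein to compounds printed on small-molecule microarray slides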
[8] = FRG1 expression reporter modulators in myotubes – cell-based, C2C12 myotubes, firefly/Renilla luciferase, luminescence, FRG1 inhibition for FSHD, primary screen (AID 1084); conditions: FRG1 promoter luciferase, higher = more signal, called active from +8 up or from −8 down
[9] = small molecules captured by biotinylated probe aFST – biochemical, small-molecule microarray, fluorescence 635/667, stem cell growth factor project, primary screen (AID 1086); conditions: higher = more signal;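 also: score merges 667 nm fluorescence with signal-to-noise of each printed compound spot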
[10] = binders of probe aHhip on microarray, primary screen, stem cell growth factor project, biochemical, small-molecule microarray, fluorescence 635/667 (AID 1087); conditions: higher = more signal;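 also: score merges spot fluorescence at 667nm with spot signal to noise ratio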
[11] = test system: PRMT1 (protein arginine N-methyltransferase 1); experiment: small molecules binding arginine methyltransferase PRMT1 – biochemical, small-molecule microarray, 635 nm fluorescence, primary screen (AID 1088); conditions: higher = more signal;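 also: binding of Prmt1 protein to compounds spotted on small-molecule microarray slides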
[12] = growth effects on S. cerevisiae YJM789 – YJM789 clinical isolate, OD600, 24 h, basal, primary screen (AID 1089); conditions: higher = more signal, called active from +8 up or from −8 down;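 also: growth of clinical yeast isolate S. cerevisiae YJM 789 seeded 1000 cells per well; test concentration not given here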
[13] = S. pombe growth modifiers, basal conditions – strain 972, OD600, 24 h, no modulator, primary screen (AID 1090);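 also: basal condition with compound alone and no growth modifier present; test concentration not given here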; conditions: S. pombe 972 growth, higher = more signal, called active from +8 up or from −8 down
[14] = budding yeast growth modifiers under rapamycin – strain BY4716, OD600, 96 h, primary screen (AID 1091); also: test concentration not given here; conditions: S. cerevisiae BY4716 + rapamycin, higher = more signal, called active from +8 up or from −8 down
[15] = target: Torsin-1A-interacting protein 2 (Homo sapiens) (UniProt Q8NFQ8); experiment: small molecules binding lysate-expressed LULL1 – cell lysate, human LULL1 lysate, 635/667 nm fluorescence, primary screen (AID 1092); conditions: small-molecule microarray, hLULL1 lysate binding, 635 nm fluorescence; higher = more signal;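 also: probe is lysate of COS7 cells overexpressing human LULL1; score merges per-feature 667 nm fluorescence with signal-to-noise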
[16] = optical density change of DRC41 E. coli – strain DRC41, OD650, 24 h, E. coli filamentation project, primary screen (AID 1093);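 also: MC1000 strain lacking acrAB efflux and sulA so SOS filamentation is blocked; test concentration not given here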; conditions: E. coli DRC41 growth, higher = more signal, called active from +8 up or from −8 down
[17] = probe aLefty2 binding to arrayed compounds – biochemical, biotinylated probe, 635/667 nm fluorescence, primary screen (AID 1094); conditions: small-molecule microarray, higher = more signal;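 also: score merges spot fluorescence near 667 nm with spot signal-to-noise ratio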
[18] = test system: Noggin (protein binding on small-molecule microarray); experiment: small molecules binding Noggin protein – biochemical, 635/667 nm fluorescence, primary screen (AID 1095); conditions: 635 nm fluorescence, higher = more signal;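 also: score merges 667 nm feature fluorescence with signal to noise over triplicate slides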
[19] = target: Neurogenic locus notch homolog protein 3 (Homo sapiens) (UniProt Q9UM47); experiment: small molecules binding NOTCH3 protein – biochemical, 635/667 nm fluorescence, primary screen (AID 1096); conditions: small-molecule microarray, 635 nm fluorescence, higher = more signal
[20] = probe aEGFR binding to arrayed compounds – biochemical, biotinylated probe, 635/667 nm fluorescence, primary screen (AID 1097); conditions: small-molecule microarray, higher = more signal;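 also: probe is a biotinylated anti-EGFR antibody binding compounds printed on slides; score combines fluorescence near 667 nm and signal to noise of each spot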

Neurogenic locus notch homolog protein 2 (Homo sapiens), sequence (Q04721 whole entry, looked up, canonical isoform): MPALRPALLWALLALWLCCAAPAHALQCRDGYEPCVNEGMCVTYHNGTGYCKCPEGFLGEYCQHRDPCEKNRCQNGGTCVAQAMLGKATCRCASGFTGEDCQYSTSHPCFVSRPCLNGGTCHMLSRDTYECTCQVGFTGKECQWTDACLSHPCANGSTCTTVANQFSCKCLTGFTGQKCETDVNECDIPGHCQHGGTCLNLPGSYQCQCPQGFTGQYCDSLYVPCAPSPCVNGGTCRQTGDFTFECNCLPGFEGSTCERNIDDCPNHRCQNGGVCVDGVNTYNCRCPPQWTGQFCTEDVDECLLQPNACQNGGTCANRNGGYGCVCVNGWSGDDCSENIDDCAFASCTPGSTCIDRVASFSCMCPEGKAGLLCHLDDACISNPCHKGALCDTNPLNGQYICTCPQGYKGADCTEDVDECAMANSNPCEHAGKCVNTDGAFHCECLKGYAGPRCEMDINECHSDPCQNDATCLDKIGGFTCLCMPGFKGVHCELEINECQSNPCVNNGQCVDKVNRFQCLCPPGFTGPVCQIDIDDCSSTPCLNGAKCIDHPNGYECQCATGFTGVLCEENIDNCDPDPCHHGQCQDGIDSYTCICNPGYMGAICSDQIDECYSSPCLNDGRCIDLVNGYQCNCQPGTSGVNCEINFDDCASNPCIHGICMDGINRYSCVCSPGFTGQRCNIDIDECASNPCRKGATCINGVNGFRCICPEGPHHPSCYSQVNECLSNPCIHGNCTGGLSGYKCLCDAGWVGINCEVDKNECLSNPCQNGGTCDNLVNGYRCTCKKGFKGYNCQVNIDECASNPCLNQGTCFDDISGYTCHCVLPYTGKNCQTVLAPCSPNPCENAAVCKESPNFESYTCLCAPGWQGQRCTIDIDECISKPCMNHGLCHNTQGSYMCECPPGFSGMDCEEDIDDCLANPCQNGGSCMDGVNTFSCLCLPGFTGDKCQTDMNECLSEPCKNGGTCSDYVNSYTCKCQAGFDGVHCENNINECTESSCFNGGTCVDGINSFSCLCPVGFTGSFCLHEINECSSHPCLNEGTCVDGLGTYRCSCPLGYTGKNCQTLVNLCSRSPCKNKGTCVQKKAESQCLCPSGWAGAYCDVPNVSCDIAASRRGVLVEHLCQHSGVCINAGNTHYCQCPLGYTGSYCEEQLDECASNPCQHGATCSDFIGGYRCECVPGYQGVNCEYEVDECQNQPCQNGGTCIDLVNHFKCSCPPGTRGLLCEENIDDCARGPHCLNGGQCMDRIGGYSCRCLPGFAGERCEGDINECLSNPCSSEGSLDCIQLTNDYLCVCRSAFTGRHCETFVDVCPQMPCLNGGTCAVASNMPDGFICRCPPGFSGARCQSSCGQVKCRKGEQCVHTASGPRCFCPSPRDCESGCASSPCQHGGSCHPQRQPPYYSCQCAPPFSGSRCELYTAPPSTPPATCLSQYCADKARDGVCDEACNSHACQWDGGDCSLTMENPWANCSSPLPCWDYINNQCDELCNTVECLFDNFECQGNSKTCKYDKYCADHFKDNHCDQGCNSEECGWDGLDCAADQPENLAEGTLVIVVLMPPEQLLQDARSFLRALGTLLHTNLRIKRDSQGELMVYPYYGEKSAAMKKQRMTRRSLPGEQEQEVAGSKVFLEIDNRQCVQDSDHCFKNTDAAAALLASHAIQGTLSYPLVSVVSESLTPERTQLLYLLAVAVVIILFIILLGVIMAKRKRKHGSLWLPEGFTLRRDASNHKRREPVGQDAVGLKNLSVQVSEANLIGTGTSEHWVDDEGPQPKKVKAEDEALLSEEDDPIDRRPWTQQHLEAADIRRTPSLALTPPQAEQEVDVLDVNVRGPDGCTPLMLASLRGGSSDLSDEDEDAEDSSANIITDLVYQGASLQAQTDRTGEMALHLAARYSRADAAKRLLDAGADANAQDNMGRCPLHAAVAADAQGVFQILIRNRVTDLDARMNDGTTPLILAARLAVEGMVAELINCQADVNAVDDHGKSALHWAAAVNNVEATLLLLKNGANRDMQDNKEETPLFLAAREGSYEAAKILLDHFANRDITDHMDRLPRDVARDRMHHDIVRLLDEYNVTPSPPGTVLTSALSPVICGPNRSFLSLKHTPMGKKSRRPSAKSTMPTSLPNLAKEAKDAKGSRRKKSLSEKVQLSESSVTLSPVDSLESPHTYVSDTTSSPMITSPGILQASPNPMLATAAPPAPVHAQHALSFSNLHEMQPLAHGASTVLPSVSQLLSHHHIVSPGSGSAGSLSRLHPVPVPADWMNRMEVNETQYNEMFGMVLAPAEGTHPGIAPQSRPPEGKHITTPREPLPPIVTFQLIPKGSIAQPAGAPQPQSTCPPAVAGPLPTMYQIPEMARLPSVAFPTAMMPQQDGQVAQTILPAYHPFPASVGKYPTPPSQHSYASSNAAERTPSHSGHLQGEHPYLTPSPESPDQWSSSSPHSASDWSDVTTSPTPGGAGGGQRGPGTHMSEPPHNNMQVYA
Pro-neuregulin-1, membrane-bound isoform (Homo sapiens), sequence (Q02297 whole entry, looked up, the tested form may be a part, canonical isoform): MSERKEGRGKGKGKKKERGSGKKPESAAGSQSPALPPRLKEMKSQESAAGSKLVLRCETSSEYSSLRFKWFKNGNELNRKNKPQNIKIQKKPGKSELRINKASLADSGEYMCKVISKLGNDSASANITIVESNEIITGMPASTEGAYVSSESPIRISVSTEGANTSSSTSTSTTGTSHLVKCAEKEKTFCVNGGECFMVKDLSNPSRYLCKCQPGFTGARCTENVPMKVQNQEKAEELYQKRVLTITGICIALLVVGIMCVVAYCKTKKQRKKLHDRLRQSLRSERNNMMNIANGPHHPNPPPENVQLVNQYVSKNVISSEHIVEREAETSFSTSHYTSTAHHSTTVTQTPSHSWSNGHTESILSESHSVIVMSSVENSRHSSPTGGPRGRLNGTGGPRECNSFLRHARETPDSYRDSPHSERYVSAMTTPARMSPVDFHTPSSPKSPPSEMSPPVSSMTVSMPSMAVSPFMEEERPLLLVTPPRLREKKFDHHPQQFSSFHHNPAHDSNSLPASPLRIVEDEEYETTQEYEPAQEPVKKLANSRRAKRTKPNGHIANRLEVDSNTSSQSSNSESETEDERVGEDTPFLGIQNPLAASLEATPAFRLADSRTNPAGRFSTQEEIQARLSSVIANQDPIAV
Torsin-1A-interacting protein 2 (Homo sapiens), sequence (Q8NFQ8 whole entry, looked up): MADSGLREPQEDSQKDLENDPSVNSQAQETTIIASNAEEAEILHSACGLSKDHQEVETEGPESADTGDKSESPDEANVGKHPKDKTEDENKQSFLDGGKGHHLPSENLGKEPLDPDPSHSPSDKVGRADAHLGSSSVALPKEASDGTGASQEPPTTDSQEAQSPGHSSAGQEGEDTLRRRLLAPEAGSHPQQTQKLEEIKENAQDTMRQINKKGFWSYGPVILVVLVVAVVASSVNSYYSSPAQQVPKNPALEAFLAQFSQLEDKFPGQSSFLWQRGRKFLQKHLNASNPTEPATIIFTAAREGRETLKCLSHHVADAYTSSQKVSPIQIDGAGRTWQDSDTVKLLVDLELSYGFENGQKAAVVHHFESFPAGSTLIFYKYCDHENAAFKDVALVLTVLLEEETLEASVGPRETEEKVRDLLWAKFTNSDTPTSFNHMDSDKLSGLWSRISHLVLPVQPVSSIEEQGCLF

Compound | composite z-score [1] | composite z-score [2] | composite z-score [3] | composite z-score [4] | composite z-score [5] | composite z-score [6] | composite z-score [7] | z-score [8] | composite z-score [9] | composite z-score [10] | composite z-score [11] | z-score [12] | z-score [13] | z-score [14] | composite z-score [15] | z-score [16] | composite z-score [17] | composite z-score [18] | composite z-score [19] | composite z-score [20]
O=C1NC(=O)C2C1C=CC(C(O)c1ccc([N+](=O)[O-])cc1)N2Nc1ccccn1 (stereo not given) | 0.0895 | -0.0755 | -0.0442 | 0.0525 | 0.864 | 0.441 | 0.554 | 0.484 (inactive) | -0.16 | -0.0074 | -0.453 | -0.0716 (inactive) | 0.917 (inactive) | 0.346 (inactive) | 0.307 | -0.562 (inactive) | -0.0218 | 0.241 | -0.432 | -0.0355
CC(C)N1C(=O)c2ccccc2[C@](C)(C(=O)NCC(F)(F)F)[C@@H]1c1ccc(CO)cc1 | 0.531 | -0.226 | -0.0698 | -1 | -0.334 | 0.583 | 0.107 | -0.229 (inactive) | -0.299 | -0.105 | -0.42 | -0.337 (inactive) | -0.837 (inactive) | -0.674 (inactive) | 1.64 | 0.537 (inactive) | 0.146 | -1.4 | -0.445 | -0.179
CC1CC/C=C\[C@H]2OC34C=CCN(c5ccc6ccccc6c5)C(=O)[C@H]3N(C(C)CO)C(=O)[C@@H]4C2C(=O)O1 (stereo not given in full) | 0.018 | -1.51 | -0.178 | -0.489 | -0.858 | -0.318 | -0.0133 | 1.14 (inactive) | -0.187 | -0.0994 | 0.541 | 0.612 (inactive) | -0.197 (inactive) | 0.407 (inactive) | -0.172 | -0.312 (inactive) | -0.244 | -1.1 | -0.0196 | -0.252
CCCC#C[Si](O[C@H](CC)c1cn(Cc2ccccc2)nn1)(C(C)C)C(C)C | -0.0658 | 0.0418 | 0.0252 | 0.435 | 0.734 | 0.53 | 1.02 | 0.403 (inactive) | 0.278 | -0.166 | 1.49 | -1.25 (inactive) | -14.6 (active) | -3.55 (inactive) | 1.72 | 0.657 (inactive) | 0.052 | 1.31 | 1.09 | 0.0458
C=CCOC(=O)[C@@H]1[C@H]2C(=O)O[C@H](c3ccccc3)[C@H](c3ccccc3)N2[C@H](c2ccc(OCCOC(=O)[C@H]3C[C@H]4C(=O)N5CCC[C@H]5C(=O)N4[C@H]3c3cccc(OCCO)c3)cc2)[C@@]12C(=O)Nc1ccc(I)cc12 | -0.0333 | 0.546 | -0.0538 | 0.441 | 0.596 | 0.499 | 1.2 | 1.67 (inactive) | 0.182 | -0.0767 | 1.53 | 1.3 (inactive) | 2.38 (inactive) | 4.79 (inactive) | 1.6 | -0.333 (inactive) | -0.0125 | 1.52 | 1.11 | 0.0238
CN(C)CCCNC(=O)[C@@]1(Cc2ccccc2I)c2ccccc2C(=O)N(C2CCCCC2)[C@H]1c1ccc(CO)cc1 | 1.13 | 1.02 | 0.0676 | 0.293 | 1.24 | 0.418 | 1.26 | -3.32 (inactive) | 0.68 | 0.214 | 1.55 | 0.273 (inactive) | -19.5 (active) | -2.99 (inactive) | 2.34 | 0.0304 (inactive) | 0.446 | 0.27 | 0.953 | 0.123
COc1ccc([Si](C)(C)[C@H]2[C@H](CC(=O)N3CCC[C@H]3CO)O[C@@]3(C(=O)N(Cc4ccc(N5CCCCC5=O)cc4)c4ccccc43)[C@@H]2C)cc1 | -0.35 | 0.227 | -0.0494 | 0.671 | 0.565 | 1.33 | 1.12 | -4.24 (inactive) | 0.536 | 0.0373 | 1.54 | -0.398 (inactive) | 0.591 (inactive) | -0.801 (inactive) | 2.51 | 2.32 (inactive) | -0.18 | 1.41 | 1.06 | -0.0531
C=CCC(OC(C)=O)[C@@H]1[C@@H](N(Cc2cc3ccccc3o2)C(=O)c2cccc3ccccc23)c2cc(OCCCO)ccc2N1C(=O)c1ccc2ccccc2n1 (stereo not given in full) | 1.68 | 0.27 | -0.116 | 0.0823 | 0.16 | -0.0193 | -0.112 | -1.53 (inactive) | -0.061 | -0.125 | 0.109 | 0.472 (inactive) | -0.8 (inactive) | 0.12 (inactive) | 0.588 | 1.06 (inactive) | -0.0285 | 0.728 | -0.127 | -0.182
Cc1ccc(N2C(=O)c3ccccc3[C@](C)(C(=O)NCCCN(C)C)[C@@H]2c2ccc(CO)cc2)nc1 | 0.908 | -0.109 | -0.1 | -0.436 | -0.676 | -0.114 | 0.582 | 1.36 (inactive) | 0.423 | -0.236 | 0.409 | -0.903 (inactive) | -0.808 (inactive) | -1.51 (inactive) | 2.93 | -0.677 (inactive) | -0.0405 | -0.817 | -0.681 | -0.209
